Source: PubChem
ERG-DNA inh: inhibitors of human ERG Ets domain-DNA interaction | Potency, µM (series often up to 76.9 µM), for inactives: at the top dose FP activity, negative = inhibition, hits mostly inhibitors | fluorescence polarization, His-ERG Ets domain / labelled DNA | 370,000 compounds, 0.028% hits; active means well fitted inhibition curve with a large enough effect in the polarisation, with a control signal flat; inconclusive means small, poorly fitted or top-dose-only effect, or effect the other way, or a change in a side signal; inactive means no such curve, though single readings can be large or run the other way; the % refers to the polarisation;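 further: polarization taken with two DNA probes labelled with fluorescein and Texas red; potency means the concentration at half of the fitted maximal effect; % of control where 0% means no effect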
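His-tagged ERG Ets domain (1 uM in the protein solution; 300mM KCl, 50mM Tris-HCl, 1mM EDTA, 1mM DTT, pH 7.5) received compound, then a probe mix of 5 nM fluorescein-DNA and 100nM Texas-615-DNA. Fluorescence polarization was read for both dyes.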
DRD3 antagonist: antagonists of human D3 dopamine receptor; P35462; D3R cells, DiscoveRx beta-arrestin luminescence, antagonist mode; hits give low values; max response, negative = inhibition, %; 360,000 compounds, 2.5% hits; in the data active means max response below about -50%; inconclusive means no clear call, values can overlap the other calls; further: on the % scale 0 is the no-effect control and ±100 the full control effect
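Cells expressing the human receptor were seeded at 1500 cells/well, incubated overnight at 37 degrees C in 5% CO2, then exposed to library compounds with dopamine controls for 90 minutes at 37 degrees C before luminescent detection.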
D1 agonist: agonists of human D1 dopamine receptor; P21728; HEK293 T-REx D1 cells, calcium flux, agonist mode; activation, % at 2 µM; 360,000 compounds, 1% hits; AID 504660; in the data active means activation above about 30%; further: 0% is about no effect
Target sequence (P21728 whole entry, looked up): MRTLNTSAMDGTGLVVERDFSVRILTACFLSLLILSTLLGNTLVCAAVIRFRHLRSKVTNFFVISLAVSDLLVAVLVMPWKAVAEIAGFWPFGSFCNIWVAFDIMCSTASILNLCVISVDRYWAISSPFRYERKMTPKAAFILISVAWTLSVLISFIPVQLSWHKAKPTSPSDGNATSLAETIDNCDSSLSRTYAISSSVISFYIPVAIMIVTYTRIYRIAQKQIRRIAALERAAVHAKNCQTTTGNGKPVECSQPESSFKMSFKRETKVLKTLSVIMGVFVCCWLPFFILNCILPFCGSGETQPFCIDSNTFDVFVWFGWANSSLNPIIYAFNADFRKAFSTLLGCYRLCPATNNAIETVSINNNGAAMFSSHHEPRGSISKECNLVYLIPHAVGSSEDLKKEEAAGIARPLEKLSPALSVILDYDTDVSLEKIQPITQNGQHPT
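Inducible HEK293 T-REx D1 cells, force-coupled to calcium signalling, were plated at 4000 cells/well with tetracycline and held overnight at 30 C. After no-wash calcium dye loading, compound-evoked calcium rise over 180 s flagged agonists.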
DRD3 agonist: activates the human D3 dopamine receptor. D3R DiscoveRx beta-arrestin cells, luminescence, 90 min. max activation, %. 410,000 compounds, 0.58% hits; in the data active means max activation above about 30%; further: 0% is about no effect
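Agonist mode: compounds and dopamine controls were applied to plated cells for 90 min at 37 degrees C after an overnight attachment at 1500 cells/well. Luminescent read-out followed 30 - 60 minutes at room temperature with DiscoveRx detection reagent.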
D1 PAM: potentiators of human D1 dopamine receptor; P21728; 360,000 compounds, 0.036% hits; HEK293 TREx D1 cells, calcium flux, dopamine EC20 potentiation; potentiation, % at 10 µM; AID 504651; in the data active means potentiation above about 30%; further: 0% is about no effect
D1 antagonist: human D1 dopamine receptor antagonism; activity change, negative = inhibition, % at 10 µM; HEK293 TREx D1 cells, calcium flux, dopamine EC80; hits give low values; AID 504652; 360,000 compounds, 3.2% hits; in the data active means activity change below about -30%; further: on the % scale 0 is the no-effect control and ±100 the full control effect
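Cells carrying a force-coupled, tetracycline-inducible human D1 receptor report calcium flux. Each well gets a 10 s baseline, compound with 180 s monitoring, then an EC80 dopamine stimulus with a second 180 s kinetic read.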
* marks the source's active call; other numbers are inactive results; ? = inconclusive; . = no result shown. A selection: hits, their analogues and other compounds. The true share with any hit is near 6.1%.

SMILES	ERG-DNA inh	DRD3 antagonist	D1 agonist	DRD3 agonist	D1 PAM	D1 antagonist
Cc1cc(=O)cc(C)n1-c1ccccc1N1CCOCC1	-2%	4	3	4	-7	-17
C#CCn1c(/C=C/c2ccc(Cl)cc2)nc2ccccc21	7%	.	6	4	-3	-36*
CCN(CC)S(=O)(=O)c1cc(C(=O)N(C)CC(=O)Nc2ccc(Cl)cc2)ccc1Cl	1%	?	5	-29	-4	-33*
COc1cccc(OC)c1OCCNCC1CSc2ccccc2O1 (stereo not drawn)	-9%	-95*	.	-81	.	.
CCOc1ccc(OCC)c(NC(=O)CCCN2C(=S)NC(C)(C)CC2C)c1 (stereo not drawn)	5%	-56*	-3	0	-2	15
C[C@H](CO)N1C[C@H](C)[C@@H](CN(C)C(=O)Nc2ccccc2)Oc2ccc(NC(=O)C3CC3)cc2C1=O	-20%	-12	.	11	.	.
O=C(CSc1nnc(-c2cccs2)n1-c1ccccc1)NCC1CCCO1 (stereo not drawn)	-5%	-2	0	-5	-3	0
COc1ccccc1NC(=O)N1CCN(c2cc(-c3ccccc3)nc3ncnn23)CC1	9%	33	0	26	2	-54*
Cc1ccc(S(=O)(=O)N2CCN(S(=O)(=O)c3ccccc3)C2)cc1	8%	-51*	2	3	-8	-17
Cc1ccc(C(=O)O/N=C/c2c(N3CCOCC3)n(C)c3ccccc23)cc1	-8%	46	1	53*	-3	10
C=COC(=O)CSc1snc(SCC(=O)OC)c1C#N	16%	-11	1	2	-4	-17
COc1cc(C)c(S(=O)(=O)n2ccc(C)n2)cc1C	7%	-25	0	-3	-2	-32*
CCn1c(CC(=O)Nc2ccc(Cl)c(Cl)c2)nnc1SCc1ccc(Cl)cc1	4%	26	0	-13	1	-4
CC1(C)CC(=O)C(c2ccccc2)(c2ccccc2)C(=O)C1	.	0	.	5	.	.
COc1ccc(S(=O)(=O)N2CCC(n3c(C)nc4cccnc43)CC2)cc1Cl	1%	.	15	-9	-4	-34*
CC(C)C(=O)NC(=S)Nc1ccc(S(=O)(=O)N(C)Cc2ccccc2)cc1	3%	37	2	-8	-11	-35*
Cc1[nH]c2ccc(F)cc2c1CCN(Cc1ccco1)C(=S)NC(C)(C)C	6%	-13	17	-22	-3	-43*
COc1cccc(OCCCn2ccnc2)c1	-6%	4	5	6	5	-9
FC(F)(F)c1cccc(-c2nc3nc(Cl)c(Cl)nc3[nH]2)c1	2%	-4	33*	3	-8	-35*
Cc1ccc(NC(=O)CSc2nc(C)c(Cc3ccccc3)c(=O)[nH]2)cc1	-3%	11	2	0	2	18
Cc1cc(C)c(NC(=O)CN(C)CC(=O)Nc2cccc(S(=O)(=O)N(C)c3ccccc3)c2)c(C)c1	0%	9	.	10	.	.
CC1(C)NC(=O)N(CC(O)COC2CCCCC2)C1=O (stereo not drawn)	-3%	110	2	3	2	-17
O=C(CCCSc1ccccc1)Nc1cccc(CO)c1	0%	-2	7	2	.	-34*
CCN(CC(=O)NCc1cccs1)c1ccc(S(=O)(=O)N2CCCC2)cn1	0%	14	3	-3	-2	5
CCC1C(=O)CC(c2ccco2)NC1c1ccco1 (stereo not drawn)	-3%	2	0	2	1	3
SMILES	ERG-DNA inh	DRD3 antagonist	D1 agonist	DRD3 agonist	D1 PAM	D1 antagonist
O=S(=O)(Nc1ccccc1)c1ccc(Oc2ncc(C(F)(F)F)cc2Cl)cc1	-8%	-63*	32*	-1	-2	-3
c1ccc(-c2nnc(CSc3nnc(-c4ccncc4)n3Cc3ccco3)o2)cc1	2%	1	2	1	-3	1
Cc1cccc(OCC(=O)Nc2ccc3nc(C)sc3c2)c1	3%	-2	9	1	-10	-33*
O=C1Nc2ccc(S(=O)(=O)NCCC3=CCCCC3)c3cccc1c23	0%	66	17	5	-9	-37*
CC(=O)Nc1ccc(SCC(=O)OCC(=O)NC(=O)NC2CCCC2)cc1	-5%	6	3	3	-8	-25
CC1CCN(S(=O)(=O)c2ccc3c(c2)N(CC(=O)NC(C)c2ccccc2)C(=O)CO3)CC1 (stereo not drawn)	3%	.	7	-8	-1	-19
O=c1c2ccc([N+](=O)[O-])cc2ncn1CCOc1cccc(Br)c1	-9%	65	2	32*	-12	-21
CCc1ccc2ncc(S(=O)(=O)c3ccc(C)c(C)c3)c(N3CCCC3)c2c1	2%	-56*	4	-2	-2	-7
COc1ccccc1CNCC(O)Cn1c2ccccc2c2ccccc21 (stereo not drawn)	5%	17	90*	1	-5	-10
O=C1[C@@H]2Cc3ccccc3CN2C(=O)N1c1cccc(F)c1	-6%	-11	1	37*	2	-7
O=C(NCCCN1CCCC1)[C@H](CSCc1ccccc1)N1Cc2ccccc2C1=O	6%	-60*	1	-16	1	-3
Cc1cccc(NC(=S)NC(=O)c2cc(-c3ccccc3)nc3ccccc23)c1	7%	-54*	1	-14	5	0
COc1cccc(-n2nc(C#N)c(Cl)cc2=O)c1	13%	-87*	5	-14	-3	-32*
CCn1c(SC(C)C)nnc1-c1c[nH]c2ccccc12	6%	-16	2	-8	.	-31*
O=C(C1CCCN(Cc2ccccc2)C1)N1CCc2ccccc2C1 (stereo not drawn)	0%	-89*	-1	-45	-3	-7
COc1ccc(C(=O)N2CCCC(c3ccccc3)C2)cc1 (stereo not drawn)	7%	?	0	-2	1	-12
O=C(O)c1ccc(CN2C(=O)CSC2=S)cc1	?	15	31*	-1	-8	12
Cc1cc(Cl)ccc1N=c1ssnc1Cl	-8%	?	30*	3	0	-17
COc1cccc(CNC(=O)CCCn2ccc3cc(S(=O)(=O)N4CCCC4)ccc32)c1	0%	4	7	8	-4	1
Nc1nonc1C(=O)N/N=C/c1cc(Br)ccc1O	-3%	15	63*	14	-4	-3
